In all, about 290,000 compounds went through this assay and about 570 (0.2%) were called active. Not shown: some 1% with an inconclusive outcome. Rule as the data show it: active = inhibition mostly above about 51% (no sharp cut-off); inconclusive = no clear call, values can overlap the other calls; inactive = mostly below about 53%. The entries come from a sample that favours actives as a whole.
Biological target: Voltage-dependent N-type calcium channel subunit alpha-1B (Homo sapiens) (UniProt Q00975)
Test: inhibitors of Mint1-CaV2.2 protein interaction, biochemical, HTRF (AID 2073)
Conditions: at 20 µM, stronger effect = higher value
[1] = measured here: average of repeat tests

Voltage-dependent N-type calcium channel subunit alpha-1B (Homo sapiens), sequence (Q00975 whole entry, looked up): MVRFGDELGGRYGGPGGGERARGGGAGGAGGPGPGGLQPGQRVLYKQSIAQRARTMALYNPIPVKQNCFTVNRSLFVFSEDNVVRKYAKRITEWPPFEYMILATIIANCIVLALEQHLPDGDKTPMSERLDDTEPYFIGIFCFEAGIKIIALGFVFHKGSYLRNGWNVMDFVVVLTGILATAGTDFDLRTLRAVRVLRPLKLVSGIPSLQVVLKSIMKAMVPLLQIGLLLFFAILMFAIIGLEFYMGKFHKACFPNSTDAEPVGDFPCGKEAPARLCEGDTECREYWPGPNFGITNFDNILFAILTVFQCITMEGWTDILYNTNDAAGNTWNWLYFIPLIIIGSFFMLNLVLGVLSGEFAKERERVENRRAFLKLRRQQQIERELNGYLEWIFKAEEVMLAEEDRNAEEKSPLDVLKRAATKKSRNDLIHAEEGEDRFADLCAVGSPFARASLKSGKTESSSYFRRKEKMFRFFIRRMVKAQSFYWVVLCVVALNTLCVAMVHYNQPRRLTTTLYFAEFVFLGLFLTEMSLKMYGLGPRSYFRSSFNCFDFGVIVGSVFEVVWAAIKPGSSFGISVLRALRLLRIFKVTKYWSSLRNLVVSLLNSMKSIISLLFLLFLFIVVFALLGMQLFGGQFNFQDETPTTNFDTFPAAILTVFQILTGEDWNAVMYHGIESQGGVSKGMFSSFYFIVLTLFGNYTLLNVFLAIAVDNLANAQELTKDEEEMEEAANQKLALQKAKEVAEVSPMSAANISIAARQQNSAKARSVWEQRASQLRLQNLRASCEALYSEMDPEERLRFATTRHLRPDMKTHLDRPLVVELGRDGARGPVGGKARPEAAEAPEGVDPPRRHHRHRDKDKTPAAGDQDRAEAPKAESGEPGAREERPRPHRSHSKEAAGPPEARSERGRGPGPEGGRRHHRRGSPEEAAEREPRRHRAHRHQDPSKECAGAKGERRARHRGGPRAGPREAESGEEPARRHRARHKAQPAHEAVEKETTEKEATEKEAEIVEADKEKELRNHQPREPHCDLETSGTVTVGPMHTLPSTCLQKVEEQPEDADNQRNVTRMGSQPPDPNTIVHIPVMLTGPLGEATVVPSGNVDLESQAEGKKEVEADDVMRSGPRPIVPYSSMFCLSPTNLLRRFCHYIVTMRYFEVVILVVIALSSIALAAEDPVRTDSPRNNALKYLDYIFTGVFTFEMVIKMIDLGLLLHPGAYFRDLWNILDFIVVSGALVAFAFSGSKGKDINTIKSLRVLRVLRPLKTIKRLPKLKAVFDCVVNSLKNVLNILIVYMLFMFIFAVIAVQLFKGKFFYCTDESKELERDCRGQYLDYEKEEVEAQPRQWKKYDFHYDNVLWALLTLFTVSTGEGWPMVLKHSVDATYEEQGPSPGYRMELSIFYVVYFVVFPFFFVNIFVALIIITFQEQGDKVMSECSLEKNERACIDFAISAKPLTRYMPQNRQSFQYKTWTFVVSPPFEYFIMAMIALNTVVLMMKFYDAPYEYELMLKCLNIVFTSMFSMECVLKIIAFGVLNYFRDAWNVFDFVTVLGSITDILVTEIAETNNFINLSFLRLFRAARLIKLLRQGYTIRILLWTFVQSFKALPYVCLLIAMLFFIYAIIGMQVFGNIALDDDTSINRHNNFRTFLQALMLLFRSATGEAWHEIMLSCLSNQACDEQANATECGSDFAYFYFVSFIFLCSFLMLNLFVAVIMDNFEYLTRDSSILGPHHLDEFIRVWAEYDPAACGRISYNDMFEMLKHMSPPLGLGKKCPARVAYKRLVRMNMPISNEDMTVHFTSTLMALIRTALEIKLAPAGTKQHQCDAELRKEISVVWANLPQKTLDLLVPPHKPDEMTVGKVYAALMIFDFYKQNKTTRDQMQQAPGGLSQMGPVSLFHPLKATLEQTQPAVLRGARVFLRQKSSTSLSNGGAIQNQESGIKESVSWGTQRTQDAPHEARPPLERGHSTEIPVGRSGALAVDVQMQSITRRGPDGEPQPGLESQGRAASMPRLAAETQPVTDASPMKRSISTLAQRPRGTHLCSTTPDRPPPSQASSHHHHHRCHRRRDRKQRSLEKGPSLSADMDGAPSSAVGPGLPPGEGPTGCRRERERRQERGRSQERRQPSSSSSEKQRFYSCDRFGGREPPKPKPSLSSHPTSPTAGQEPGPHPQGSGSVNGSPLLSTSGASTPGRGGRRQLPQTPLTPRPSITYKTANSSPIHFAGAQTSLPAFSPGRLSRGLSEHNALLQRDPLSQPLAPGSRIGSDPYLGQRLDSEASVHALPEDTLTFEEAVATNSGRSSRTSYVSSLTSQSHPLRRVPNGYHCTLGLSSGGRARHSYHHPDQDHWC

Row | Compound | inhibition | inhibition [1]
1 | CCOP(=O)(OCC)/C(C#N)=C/c1ccc(Br)cc1 | 3.7% (inactive) | –
2 | CCN(CC)C(=O)c1ccc(NC(=O)CCCSc2ccccc2)cc1 | -3.4% (inactive) | –
3 | COc1ccc(-n2c(/C=C/c3ccc(O)c(O)c3)nc3ccccc3c2=O)cc1 | 40.5% (inactive) | –
4 | O=c1c2ccccc2nc(/C=C/c2ccc(O)c(O)c2)n1-c1ccccc1 | 33.3% (inactive) | –
5 | Cc1cc(C=C2C(=O)NC(=S)NC2=O)c(C)n1-c1ccc2c(c1)OCO2 | 53.2% (active) | –
6 | Cc1oc(-c2ccccc2)nc1CN1C(=O)CN=C(c2ccccc2)c2ccccc21 | -1.1% (inactive) | –
7 | CC(C)CC(NC(=O)C1CCCCC1)C(=O)N1CCC2(CC1)OCCO2 (stereo not drawn) | -0.4% (inactive) | –
8 | O=C(O)CCn1cc(C=C2C(=O)NC(=O)NC2=O)c(-c2cc3ccccc3oc2=O)n1 | 42.3% (inactive) | –
9 | Cc1ccc(NC(=O)c2cn(CCC#N)nc2-c2ccc3c(c2)OCCO3)c([N+](=O)[O-])c1 | -4.2% (inactive) | –
10 | COc1ccc(CC[n+]2cc(/N=C(\C)[O-])on2)cc1OC | 11.6% (inactive) | –
11 | CC(C)n1c(=O)c(C=Nc2ccc(F)cc2)c(O)n(Cc2ccco2)c1=O | 14.1% (inactive) | –
12 | O=C(O)CCn1cc(C=C2C(=O)NC(=O)NC2=O)c(-c2ccc(Br)cc2)n1 | 11.7% (inactive) | –
13 | Cc1c(C=C2C(=O)N(C)C(=S)N(C)C2=O)c2ccccc2n1CC(=O)NCC1CCCO1 (stereo not drawn) | -5.7% (inactive) | –
14 | CC(C)[C@@]1(NC(=O)[C@@H]2C=C3c4cccc5[nH]cc(c45)C[C@H]3N(C)C2)O[C@@]2(O)[C@@H]3CCCN3C(=O)[C@H](Cc3ccccc3)N2C1=O | 66.3% (active) | –
15 | C=CCN1C(=O)/C(=C/c2cccs2)C(=O)NC1=S | -17.9% (inactive) | –
16 | COc1cccc(-n2c(/C=C/c3ccc(O)c(O)c3)nc3ccccc3c2=O)c1 | 62.6% (active) | –
17 | CCC(=O)Nc1ccccc1 | -4.1% (inactive) | –
18 | Cc1cc(/C=C2\C(=O)NC(=O)N(C)C2=O)c(C)n1-c1ccc2c(c1)OCO2 | 0.4% (inactive) | –
19 | O=C1/C(=C\c2ccc([N+](=O)[O-])cc2)N2CCC1CC2 | -2.4% (inactive) | –
20 | CSc1nc(N)c(N=Nc2ccc([As](=O)(O)O)cc2)c(=O)[nH]1 | 58.9% (active) | –
21 | COc1ccc(Cl)cc1N=Cc1c(O)n(C)c(=O)n(C)c1=O | 15.7% (inactive) | –
22 | COc1cc(Br)c(CNCCc2ccc3c(c2)OCO3)cc1OC | -3.9% (inactive) | –
23 | O=c1[nH]c(=S)n(-c2ccccc2Cl)c(O)c1C=NCCN1CCNCC1 | -0.4% (inactive) | –
24 | COc1c(C=C2C(=O)NC(=O)NC2=O)c(CCN(C)C(=O)c2ccccc2)cc2c1OCO2 | 15.8% (inactive) | –
25 | CC(C)[C@H]1C(=O)N2CCC[C@H]2[C@]2(O)O[C@](NC(=O)[C@@H]3C=C4c5cccc6[nH]cc(c56)C[C@H]4N(C)C3)(C(C)C)C(=O)N12 | 69.1% (inactive) | 26.9%
26 | C[n+]1ccc(-c2ccncc2)cc1 | 6.3% (inactive) | –
27 | CNC(=S)N(C)CCc1cc2c(c(OC)c1/C=C1/C(=O)NC(=O)N(C)C1=O)OCO2 | 6.3% (inactive) | –
28 | CCCCC/C=C\C/C=C\C/C=C\C/C=C\CCCC(=O)Nc1ccc(O)cc1 | 51% (active) | –

Row | Compound | inhibition | inhibition [1]
29 | COc1ccc(N=Nc2c(O)[nH]c(=S)[nH]c2=O)cc1 | -13.3% (inactive) | –
30 | CCc1ccc(/C=C(/C#N)C(N)=S)cc1 | 84.5% (active) | –
31 | CC(C)C[C@H]1C(=O)N2CCCC2[C@]2(O)O[C@](NC(=O)[C@@H]3C=C4c5cccc6[nH]cc(c56)CC4N(C)C3)(C(C)C)C(=O)N12 (stereo partly drawn) | 67.7% (inactive) | 31.4%
32 | O=C1CC(=O)N(c2cccc(Br)c2)C(=O)N1 | 3.7% (inactive) | –
33 | O=C1C2(c3ccccc3)CN3CN(C2)CC1(c1ccccc1)C3 | -5.2% (inactive) | –
34 | CC(=O)N1CCN(Cc2ccc(Cl)nc2)CC1 | 5.2% (inactive) | –
35 | O=C1NC(=O)C(CCc2ccncc2)(CCc2ccccn2)C(=O)N1c1ccc(Br)cc1 (stereo not drawn) | 16.2% (inactive) | –
36 | O=C(O)CCn1cc(C=C2C(=O)NC(=S)NC2=O)c(-c2cccc(Br)c2)n1 | 75.7% (active) | –
37 | CN1C(=O)C(=Cc2ccc(OCCN(C)c3ccccn3)cc2)C(=O)N(C)C1=O | 3.3% (inactive) | –
38 | CN1CCN(C(=O)Cc2ccccc2)CC1 | 5.6% (inactive) | –
39 | O=C1NC(=S)N(Cc2ccco2)C(=O)/C1=C\c1cccs1 | 76.9% (active) | –
40 | CN(C)P1(N(C)C)=NC(C(F)(F)F)=NC(C(F)(F)F)=N1 | 2.9% (inactive) | –
41 | O=C1NC(=O)N(Cc2ccc(F)cc2)C(=O)/C1=C/c1cccs1 | 29.5% (inactive) | –
42 | CC(C)n1c(=O)c(C=Nc2ccc(Cl)cc2)c(O)n(Cc2ccco2)c1=O | 63.2% (inactive) | 17.6%
43 | CCCCCCn1c(O)c(C=NCCN2CCOCC2)c(=O)[nH]c1=O | -1.8% (inactive) | –
44 | C=Cn1ccnc1P(=S)(c1ccc(Cl)cc1)c1nccn1C=C | 4.2% (inactive) | –
45 | O=C(CN1CC(c2ccccc2)CC1=O)NCc1ccc(F)cc1 (stereo not drawn) | -3.7% (inactive) | –
46 | Cc1cc(C=C2C(=O)NC(=O)NC2=O)c(C)n1-c1ccc2c(c1)OCO2 | 16.8% (inactive) | –
47 | COc1cc2c(c(OC)c1)C(=O)OC(C)CCCC(=O)CCCCC2 (stereo not drawn) | 7.1% (inactive) | –
48 | N#CC(C#N)=Cc1ccc(C=C(C#N)C#N)cc1 | 19.1% (inactive) | –
49 | O=C(Cc1ccc(Br)cc1)N1CCN(Cc2ccccc2)CC1 | 9.2% (inactive) | –
50 | CN(C)C(=S)SSC(=S)N(C)C | 78% (active) | –
51 | NP(=O)(OCCCc1ccccc1)Oc1ccc(Cl)cc1 (stereo not drawn) | 2.9% (inactive) | –
52 | CC(C)n1c(=O)c(C=Nc2ccc(Br)cc2)c(O)n(Cc2ccco2)c1=O | 59.1% (active) | –
53 | CCc1ccc(N2C(=O)NC(=O)/C(=C/c3cccn3CCOc3ccc(C)cc3)C2=O)cc1 | 17.5% (inactive) | –
54 | O=[As](O)(O)c1ccc(N=Nc2ccc(O)cc2)cc1 | 15.6% (inactive) | –
55 | CNC(=S)N(C)CCc1cc2c(c(OC)c1C=C1C(=O)NC(=O)NC1=O)OCO2 | 50.6% (active) | –

Source: PubChem BioAssay AID2073 (Sanford-Burnham Center for Chemical Genomics, 2009)
